Bioassay records (PubChem BioAssay)
Mito fusion yeast: qHTS Assay for Small Molecule Inhibitors of Mitochondrial Division or Activators of Mitochondrial Fusion | S. cerevisiae fusion-defective mutant growth rescue, CellTiterGlo 48 h | Potency, µM (top dose mostly 46.1 µM), without a hit: at the highest dose growth rescue (activation), actives largely listed as activators | 320,000 compounds, 0.23% hits | AID 485298, 2010; further: potency means the concentration at half of the fitted maximal effect; % of control where 0% means no effect; nearly all actives have a fitted effect of over 45% in size
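S. cerevisiae fusion-defective temperature-sensitive mutants (e.g. fzo1-1, mgm1-5) grown 48 h at 37C in YPEG (ethanol/glycerol non-fermentable) medium with 23 nl compound per well; growth rescue read as CellTiterGlo luminescence.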
ClpP mod: qHTS Assay for Activators of ClpP | purified B. subtilis ClpP, FRET peptide cleavage, 20 min | Potency, µM (highest dose often 57.5 µM), for the others: at the highest dose activity change, negative = active | 340,000 compounds, 1.9% hits | AID 651965, 2013; active means well fitted falling curve with a large enough effect; inconclusive means small, poorly fitted or top-dose-only effect; inactive means no such curve, though single readings can be large or run the other way; further: potency means the concentration at half of the fitted maximal effect; the source files actives as falling curves though it sought activators and does not explain the sign; nearly all actives have a fitted effect of over 65% in size
Target sequence (P80244 whole entry, looked up): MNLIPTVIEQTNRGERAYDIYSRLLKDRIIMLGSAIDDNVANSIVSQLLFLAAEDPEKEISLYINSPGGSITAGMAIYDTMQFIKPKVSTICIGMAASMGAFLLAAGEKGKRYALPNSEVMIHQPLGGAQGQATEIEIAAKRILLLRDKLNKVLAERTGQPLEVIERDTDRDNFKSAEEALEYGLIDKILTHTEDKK
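ClpP 10 microg/mL final, pH 8 Tris/KCl buffer with BSA, glycerol, Tween-20; compound pinned in; FRET-FV substrate; RT 20 min; Ex320/Em430; ΔFRET vs ADEP 5.8 microM, DMSO, no enzyme.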
TCR act: Activators of T cell receptors: qHTS campaign | primary human leukocytes, anti-CD3, IL-2 HTRF, 48 h | Potency, µM (doses to about 9.22 µM), for the others: top-dose activation of IL-2 secretion, usual class: activators | 330,000 tested, under 10 active | AID 504894, 2011; further: % of control where 0% means no effect
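Primary human leukocytes receive a-CD3 beads and test compound and are incubated 48 hr. Secreted IL-2 is then assayed by HTRF, measuring 665nm acceptor emission after 320nm excitation of the europium donor.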
Glioma ERSR ind: qHTS for Inducers of the Endoplasmic Reticulum Stress Response (ERSR) in Human Glioma: qHTS. U87-MG GRP78 promoter luciferase reporter, 16 h. Potency, µM, inactives show at the top dose activation, most hits filed as activators. 420,000 compounds, 0.02% hits; further: potency means the concentration at half of the fitted maximal effect; series mostly up to about 76 µM; % of control where 0% means no effect; nearly all actives have a fitted effect of over 35% in size
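ERSR induction read as luciferase luminescence (Bright-Glo, 10 min at room temperature) in stably transfected human U87-MG glioma cells exposed to compounds for 16 h, using GRP78 as sensor.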
A-T KAP1 phos: qHTS Assay for Identifying a Potential Treatment of Ataxia-Telangiectasia; F2112 A-T fibroblasts, KAP-1 phosphorylation AlphaLISA; neocarzinostatin DNA damage 30 min before lysis; Potency, µM (top dose mostly 57.5 µM), inactives show at the highest dose activation, hits mostly activators; 320,000 compounds, 0.19% hits; AID 485349, 2010; further: potency means the concentration at half of the fitted maximal effect; % of control where 0% means no effect; nearly all actives have a fitted effect of over 45% in size
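ATM-like activity read as KAP-1 phosphorylation via AlphaLISA donor/acceptor antibody pairs after lysis and 6 hr at 25C. Cells were ATM-null patient fibroblasts (F2112, hTERT), dosed 60 min, then exposed to the DSB inducer NCS for 30 min.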
MBNL1-CUG inh: qHTS Assay for Inhibitors of MBNL1-poly(CUG) RNA binding | Muscleblind-like protein 1 (Homo sapiens), Q9NR56 | TR-FRET MBNL1-His/biotin-(CUG)12 binding, 665/545 ratio | Potency, µM (highest dose often 57.5 µM), inactives show at the top dose activity change, negative = inhibition, most hits filed as inhibitors | 280,000 compounds, 0.036% hits; active means well fitted inhibition curve with a large enough effect in the signal ratio, with a control signal flat, not every such curve was filed as active; inconclusive means small, poorly fitted or top-dose-only effect, or effect the other way, or a change in a side signal; inactive means no such curve, though single readings can be large or run the other way; the % refers to the signal ratio; further: potency means the concentration at half of the fitted maximal effect; on the % scale 0 is the no-effect control and ±100 the full control effect
Target sequence (Q9NR56 whole entry, looked up): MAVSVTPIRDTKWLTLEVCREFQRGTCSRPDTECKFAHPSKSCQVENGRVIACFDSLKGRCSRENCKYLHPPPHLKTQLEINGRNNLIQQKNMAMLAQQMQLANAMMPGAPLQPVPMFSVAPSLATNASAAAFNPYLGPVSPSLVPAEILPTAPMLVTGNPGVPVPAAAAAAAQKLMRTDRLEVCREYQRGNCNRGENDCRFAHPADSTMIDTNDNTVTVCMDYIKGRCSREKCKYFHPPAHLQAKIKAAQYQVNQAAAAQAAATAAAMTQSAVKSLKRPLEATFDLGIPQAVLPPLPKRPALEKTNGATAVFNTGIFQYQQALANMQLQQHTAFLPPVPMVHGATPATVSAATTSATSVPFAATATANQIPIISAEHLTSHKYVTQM
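Compound titration spanned 92 nM–58 uM against the MBNL1-His/biotin-(CUG)12 complex. After 60 min at room temperature with 5 nM streptavidin-XL665 and 0.055 ng/ul terbium anti-His, ratiometric 665/545 nm emission (Ex 340 nm) normalized to controls.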
* = called active by the depositor; u = inconclusive; x = no result shown; [ ] = remark or other dose. Hits are enriched below; roughly 1.8% of the tested compounds scored in any of these assays. Unless noted, the call rests on the fitted dose curve; in most records, active means well fitted curve in the direction sought with a large enough effect; inconclusive means small, poorly fitted or top-dose-only effect, or another doubt; inactive means no such curve, though single readings can be large; an effect the other way counts as inactive or inconclusive.

SMILES | Mito fusion yeast | ClpP mod | TCR act | Glioma ERSR ind | A-T KAP1 phos | MBNL1-CUG inh
COC(=O)CC(NC1CCN(c2nc(C)c3cc4c(cc3n2)CCC4)CC1)C(=O)OC (configuration not stated) | x | x | x | -3% | x | x
Cc1c(NC(=O)c2cnn3c(C(F)(F)F)cc(-c4ccco4)nc23)c(=O)n(-c2ccccc2)n1C | 5% | -1% | -3% | -3% | 16µM* | u
COc1ccc(Cl)c(Cn2cnc3c(cnn3C(C)(C)C)c2=O)c1 | x | x | x | -1% | x | x
CC1(CCc2ccc3c(c2)OCO3)NC(=O)c2ccccc2N1 (configuration not stated) | 5% | 28µM* | 7%[46.1 µM] | -7% | 15% | u
COc1ccc(-c2nc3c(c(=O)[nH]c(=O)n3Cc3ccccc3)n2C)cc1 | 0% | 35µM* | 6% | -3% | 1% | -10%
COc1ccc(/C=C/C(=O)c2ccc(O)cc2O)cc1 | x | x | x | 10% | x | x
Cc1ccc(CNC(=O)c2cn(C)c(=O)c3c2c2ccccc2n3C)o1 | 2% | 14µM* | 4% | -2% | 5% | 14%
CC(C)N1CCc2c(sc(N)c2C#N)C1 | 2% | 25µM* | x | -2% | 3% | -5%
CC(C)(C)NC(=O)CN(C(=O)c1ccc(CN2CCOCC2)o1)c1ccc2c(c1)OCCO2 | -2% | 13µM* | -13% | -1% | 3% | 8%
CCC[C@H]1COCCS(=O)(=O)N1Cc1cccc(F)c1 | x | 0% | x | -3% | x | x
CCCN1CN(c2ccccc2)C(=S)N(c2ccccc2)C1 | -11% | x | 0% | -10% | 1.1µM* | 0%
O=C(CC1N=C2c3ccccc3N=C(SCc3ccc(Cl)cc3)N2C1=O)NCCc1ccccc1 (configuration not stated) | x | 4% | x | 4% | x | x
COc1ccc(-c2cc3nc(C)cc(N4CC(C)CC(C)C4)n3n2)cc1 (configuration not stated) | 16% | 40µM* | 2%[46.1 µM] | 3% | 0% | -4%
CCCCCCCCCCCCCCOS(=O)(=O)O | x | x | x | -3% | x | x
COc1cc2nc(NC3CCN(Cc4ccccc4)CC3)nc(N3CCCN(C)CC3)c2cc1OC | x | 4% | x | x | x | x
COCCn1c(-c2ccc(-c3ccccc3Cl)o2)nc2c1c(=O)[nH]c(=O)n2CC(C)C | 0% | 4µM* | -3% | -3% | 6% | 3%
O=C(c1cc(COc2ccc(F)cc2Cl)on1)N1C[C@H]2CC[C@H]1C2 | -3% | 28µM* | 3% | 0% | 21% | 5%
CCOC(=O)c1cnc2c(ccc3ccccc32)c1NCCO | 0% | 28µM* | 0%[46.1 µM] | -1% | 2% | 3%
Cc1ccc2c(C(=O)CNc3nccs3)c[nH]c2c1 | x | 1% | x | -3% | x | x
CC(=O)c1cccc(NC(=O)c2ccc(NC(=O)CC3SC(N4CCCCC4)=NC3=O)cc2)c1 (configuration not stated) | -3% | 22µM* | 5% | -3% | -2% | 1%
Cc1cc(C)n2ncc(C(=O)NCc3ccccc3)c2n1 | 3% | 28µM* | -13% | -2% | -2% | -3%
O=c1[nH]c(NCCO)c(N=Cc2ccccc2)c(=O)[nH]1 | x | x | -3% | -3% | x | x
COc1ccc(-c2csc3ncnc(Nc4cc(OC)cc(OC)c4)c23)cc1 | x | u | x | -4% | x | x
COC(=O)c1cc(NS(=O)(=O)c2ccc(NCc3cccnc3)c(N)c2)cc(C(=O)OC)c1 | -3% | -2% | -4%[46.1 µM] | -5% | 2% | -16%
COc1ccc(-c2coc3c2c(C)cc2oc(=O)c(CC(=O)O)c(C)c23)cc1 | x | -10% | x | 3% | x | x
SMILES | Mito fusion yeast | ClpP mod | TCR act | Glioma ERSR ind | A-T KAP1 phos | MBNL1-CUG inh
Nc1c(Br)cc(/C=C/c2ccnc3ccccc23)cc1Br | x | -3% | x | 0% | x | x
Cc1cc(/C=C/c2ccnc3ccccc23)ccc1N | x | -3% | x | 1% | x | x
CC(C)(C)n1ncc2c(=O)n(Cc3c(Cl)cccc3Cl)cnc21 | x | x | x | -5% | x | x
CC(=O)Nc1ccc2nc(-c3ccccn3)[nH]c2c1 | -6% | 11µM* | 1% | -6% | 6% | 1%
CN1CCN(c2ncc3nc(-c4ccccc4)c(=O)n(Cc4ccc(F)cc4)c3n2)CC1 | x | x | x | -4% | x | x
Cc1ccc(C)c(N(CC(=O)Nc2ccccc2C(=O)NCc2ccco2)S(=O)(=O)c2ccccc2)c1 | -18% | 35µM* | 0%[46.1 µM] | -3% | 0% | -15%
CC1=NNC(=O)C1CC(=O)N/N=C/c1sccc1C (configuration not stated) | 5% | x | -4% | -1% | 4% | 9%
Cc1ccc(S(=O)(=O)N(CC(=O)NC2CC2)c2ccc(C)c(Cl)c2)cc1 | 4% | 16µM* | -5% | -2% | -1% | 4%
c1ccc(-c2cc(-c3nc4ccccc4[nH]3)c3ccccc3n2)cc1 | u | 18µM* | 4% | -3% | x | 31%
c1ccc2c(c1)SCc1c-2[nH]c2ccccc12 | x | x | x | -9% | x | x
COc1ccc(S(=O)(=O)N2CCCCCC2)cc1C(=O)NCc1ccco1 | x | x | 4%[46.1 µM] | 0% | 7% | x
CC#C[C@]1(O)CC[C@H]2[C@@H]3CCC4=CC(=O)CCC4=C3[C@H](c3ccc(N(C)C)cc3)C[C@@]21C | x | x | x | -1% | x | x
COCCOC(=O)N1CCN(/[N+]([O-])=N/Oc2ccc([N+](=O)[O-])cc2[N+](=O)[O-])CC1 | x | x | x | -12% | x | x
CC(=O)c1cc(CC=C(C)C)c(O)c(CC=C(C)C)c1O | 4% | 28µM* | 7% | -7% | -8% | -5%
